Our source for the binding signal values is paper PMC9911399, “Two distinct binding modes provide the RNA-binding protein RbFox with extraordinary sequence specificity”.

Substitutions are numbered along the chain they refer to; changes in the protein carry UniProt numbers. Over roughly 16,000 sequences, “ka relative to ugcaugu” has its median near 0.0091; the highest 2% begin near 0.032. The list comes from a sample in which the highest values are over-represented; it also holds similar and randomly drawn sequences.

To fix the notation:
T1: RBFOX1 RRM (Homo sapiens, UniProt Q9NWB1 109-208)
T1 sequence: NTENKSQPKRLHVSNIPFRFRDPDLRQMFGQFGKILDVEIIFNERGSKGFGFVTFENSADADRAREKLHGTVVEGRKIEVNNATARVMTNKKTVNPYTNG

B1: AUAAAAA (DNA:RNA)
RNA: GGGAGACCGGAAUUCAGAUUGUCCAUAAAAAUUAAAUCCCGUCGUAGCCACCA
DNA 1: CAATCTGAATTCCGGTCTCCC
DNA 2: TGGTGGCTACGACGGGATT
B2: UUAUCUG (DNA:RNA)
RNA: B1 RNA with A25U, A28U, A29C, A30U, A31G
DNA 1: CAATCTGAATTCCGGTCTCCC
DNA 2: TGGTGGCTACGACGGGATT
B3: AAGCCCG (DNA:RNA)
RNA: B1 RNA with U26A, A27G, A28C, A29C, A30C, A31G
DNA 1: CAATCTGAATTCCGGTCTCCC
DNA 2: TGGTGGCTACGACGGGATT
B4: AAGCACG (DNA:RNA)
RNA: B1 RNA with U26A, A27G, A28C, A30C, A31G
DNA 1: CAATCTGAATTCCGGTCTCCC
DNA 2: TGGTGGCTACGACGGGATT
B5: AAGCACC (DNA:RNA)
RNA: B1 RNA with U26A, A27G, A28C, A30C, A31C
DNA 1: CAATCTGAATTCCGGTCTCCC
DNA 2: TGGTGGCTACGACGGGATT
B6: AAAACAC (DNA:RNA)
RNA: B1 RNA with U26A, A29C, A31C
DNA 1: CAATCTGAATTCCGGTCTCCC
DNA 2: TGGTGGCTACGACGGGATT
B7: CAUCUUU (DNA:RNA)
RNA: GGGAGACCGGAAUUCAGAUUGUCCCAUCUUUUUAAAUCCCGUCGUAGCCACCA
DNA 1: CAATCTGAATTCCGGTCTCCC
DNA 2: TGGTGGCTACGACGGGATT
B8: UGCCGGU (DNA:RNA)
RNA: B7 RNA with C25U, A26G, U27C, U29G, U30G
DNA 1: CAATCTGAATTCCGGTCTCCC
DNA 2: TGGTGGCTACGACGGGATT
B9: CUGCCUG (DNA:RNA)
RNA: B7 RNA with A26U, U27G, U29C, U31G
DNA 1: CAATCTGAATTCCGGTCTCCC
DNA 2: TGGTGGCTACGACGGGATT
B10: UGCCCUG (DNA:RNA)
RNA: B7 RNA with C25U, A26G, U27C, U29C, U31G
DNA 1: CAATCTGAATTCCGGTCTCCC
DNA 2: TGGTGGCTACGACGGGATT
B11: UGCUGUU (DNA:RNA)
RNA: B7 RNA with C25U, A26G, U27C, C28U, U29G
DNA 1: CAATCTGAATTCCGGTCTCCC
DNA 2: TGGTGGCTACGACGGGATT
B12: UGCCUGU (DNA:RNA)
RNA: B7 RNA with C25U, A26G, U27C, U30G
DNA 1: CAATCTGAATTCCGGTCTCCC
DNA 2: TGGTGGCTACGACGGGATT
B13: CUGUGCC (DNA:RNA)
RNA: B1 RNA with A25C, A27G, A28U, A29G, A30C, A31C
DNA 1: CAATCTGAATTCCGGTCTCCC
DNA 2: TGGTGGCTACGACGGGATT

The experiment has as its target T1, RBFOX1 RRM. In words: EMSA; HiTS-Eq, 1 nM pool, 10 min; buffer printed only for the single-RNA assays: 10 mM Tris pH 7.5, 150 mM NaCl, 3.4 mM EDTA, 0.001% NP-40, 30 C. The conditions noted are these: tags: His6 N-terminal (pET28a); label: 5' 32P. The essentials: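 Purified RbFox RRM (wild type or mutant) was equilibrated for 10 min in 50 µL with 1 nM of a 5′-radiolabelled pool of RNA with 7 randomized nucleotides, its flanks annealed to DNA oligonucleotides, across increasing protein concentrations. Free RNA was separated by 8% native PAGE, excised, reverse-transcribed, PCR-barcoded and sequenced on an Illumina HiSeq 2500. Relative association constants came from read-count changes of each variant against the control reaction, normalised to the cognate motif.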
Background: Mobility shift assays separate free from complexed probe on a gel.
For B1, the binding signal is 0.00125 KA relative to UGCAUGU.
Next, B2: 0.0132 KA relative to UGCAUGU.
As for B3, the binding signal was 0.00982 KA relative to UGCAUGU.
Next, B4: 0.0333 KA relative to UGCAUGU; B5: 0.00479 KA relative to UGCAUGU.
As to B6, the binding signal was 0.00144 KA relative to UGCAUGU.
Next, B7: 0.00311 KA relative to UGCAUGU.
With B8 the figure was 0.0131 KA relative to UGCAUGU; with B9, 0.0391 KA relative to UGCAUGU.
On to B10, for which the binding signal was 0.025 KA relative to UGCAUGU.
Next, B11: 0.0254 KA relative to UGCAUGU; B12: 0.0501 KA relative to UGCAUGU; B13: 0.0119 KA relative to UGCAUGU.
